The full data set covers some 7,900 targets. This sample favours those with a hit. About 0.6% of all pairs of compound and target were hits.

Sequence of UniProt O14757 (O14757 whole entry, looked up): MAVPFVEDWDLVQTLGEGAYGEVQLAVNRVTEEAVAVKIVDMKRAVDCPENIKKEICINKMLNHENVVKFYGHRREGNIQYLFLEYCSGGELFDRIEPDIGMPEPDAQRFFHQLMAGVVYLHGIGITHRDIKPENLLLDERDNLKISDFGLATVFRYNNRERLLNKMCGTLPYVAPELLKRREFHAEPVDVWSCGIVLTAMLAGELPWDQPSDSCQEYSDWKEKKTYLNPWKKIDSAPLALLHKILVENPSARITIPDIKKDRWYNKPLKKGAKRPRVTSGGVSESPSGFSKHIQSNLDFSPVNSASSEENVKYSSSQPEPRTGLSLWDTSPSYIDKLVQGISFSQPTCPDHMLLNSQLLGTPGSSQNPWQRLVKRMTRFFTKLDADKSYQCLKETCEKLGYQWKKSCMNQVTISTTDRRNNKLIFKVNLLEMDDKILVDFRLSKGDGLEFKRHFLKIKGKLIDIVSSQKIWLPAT
Sequence of UniProt Q9Y646 (Q9Y646 whole entry, looked up): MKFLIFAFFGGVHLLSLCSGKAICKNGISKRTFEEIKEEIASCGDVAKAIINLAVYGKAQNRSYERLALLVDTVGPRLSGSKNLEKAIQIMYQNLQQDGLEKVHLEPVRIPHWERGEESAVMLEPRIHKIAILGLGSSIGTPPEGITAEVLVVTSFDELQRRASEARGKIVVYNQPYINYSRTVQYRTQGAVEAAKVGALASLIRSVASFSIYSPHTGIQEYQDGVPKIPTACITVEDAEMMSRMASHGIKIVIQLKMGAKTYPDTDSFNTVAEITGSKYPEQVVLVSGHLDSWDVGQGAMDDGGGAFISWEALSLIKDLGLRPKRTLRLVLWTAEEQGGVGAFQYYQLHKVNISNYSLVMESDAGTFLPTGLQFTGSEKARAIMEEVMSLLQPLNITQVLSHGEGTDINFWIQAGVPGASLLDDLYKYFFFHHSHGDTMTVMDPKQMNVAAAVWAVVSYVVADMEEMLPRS
Sequence of UniProt P46108 (P46108 whole entry, looked up): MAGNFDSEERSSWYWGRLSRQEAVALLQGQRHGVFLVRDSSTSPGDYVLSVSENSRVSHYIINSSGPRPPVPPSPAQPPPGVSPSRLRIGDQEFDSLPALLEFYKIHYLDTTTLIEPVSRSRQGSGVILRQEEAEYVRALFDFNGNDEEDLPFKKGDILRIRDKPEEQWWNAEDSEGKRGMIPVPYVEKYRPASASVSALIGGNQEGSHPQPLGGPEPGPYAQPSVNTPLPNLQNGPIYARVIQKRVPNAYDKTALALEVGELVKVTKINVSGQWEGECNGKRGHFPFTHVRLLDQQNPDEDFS
Sequence of UniProt P67870 (P67870 whole entry, looked up): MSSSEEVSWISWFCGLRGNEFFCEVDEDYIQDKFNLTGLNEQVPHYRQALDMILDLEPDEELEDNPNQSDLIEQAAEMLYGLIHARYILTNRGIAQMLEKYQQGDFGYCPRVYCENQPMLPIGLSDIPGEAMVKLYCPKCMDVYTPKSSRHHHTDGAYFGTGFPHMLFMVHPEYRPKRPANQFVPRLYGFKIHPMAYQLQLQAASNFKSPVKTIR
Sequence of UniProt A5YKK6 (A5YKK6 whole entry, looked up): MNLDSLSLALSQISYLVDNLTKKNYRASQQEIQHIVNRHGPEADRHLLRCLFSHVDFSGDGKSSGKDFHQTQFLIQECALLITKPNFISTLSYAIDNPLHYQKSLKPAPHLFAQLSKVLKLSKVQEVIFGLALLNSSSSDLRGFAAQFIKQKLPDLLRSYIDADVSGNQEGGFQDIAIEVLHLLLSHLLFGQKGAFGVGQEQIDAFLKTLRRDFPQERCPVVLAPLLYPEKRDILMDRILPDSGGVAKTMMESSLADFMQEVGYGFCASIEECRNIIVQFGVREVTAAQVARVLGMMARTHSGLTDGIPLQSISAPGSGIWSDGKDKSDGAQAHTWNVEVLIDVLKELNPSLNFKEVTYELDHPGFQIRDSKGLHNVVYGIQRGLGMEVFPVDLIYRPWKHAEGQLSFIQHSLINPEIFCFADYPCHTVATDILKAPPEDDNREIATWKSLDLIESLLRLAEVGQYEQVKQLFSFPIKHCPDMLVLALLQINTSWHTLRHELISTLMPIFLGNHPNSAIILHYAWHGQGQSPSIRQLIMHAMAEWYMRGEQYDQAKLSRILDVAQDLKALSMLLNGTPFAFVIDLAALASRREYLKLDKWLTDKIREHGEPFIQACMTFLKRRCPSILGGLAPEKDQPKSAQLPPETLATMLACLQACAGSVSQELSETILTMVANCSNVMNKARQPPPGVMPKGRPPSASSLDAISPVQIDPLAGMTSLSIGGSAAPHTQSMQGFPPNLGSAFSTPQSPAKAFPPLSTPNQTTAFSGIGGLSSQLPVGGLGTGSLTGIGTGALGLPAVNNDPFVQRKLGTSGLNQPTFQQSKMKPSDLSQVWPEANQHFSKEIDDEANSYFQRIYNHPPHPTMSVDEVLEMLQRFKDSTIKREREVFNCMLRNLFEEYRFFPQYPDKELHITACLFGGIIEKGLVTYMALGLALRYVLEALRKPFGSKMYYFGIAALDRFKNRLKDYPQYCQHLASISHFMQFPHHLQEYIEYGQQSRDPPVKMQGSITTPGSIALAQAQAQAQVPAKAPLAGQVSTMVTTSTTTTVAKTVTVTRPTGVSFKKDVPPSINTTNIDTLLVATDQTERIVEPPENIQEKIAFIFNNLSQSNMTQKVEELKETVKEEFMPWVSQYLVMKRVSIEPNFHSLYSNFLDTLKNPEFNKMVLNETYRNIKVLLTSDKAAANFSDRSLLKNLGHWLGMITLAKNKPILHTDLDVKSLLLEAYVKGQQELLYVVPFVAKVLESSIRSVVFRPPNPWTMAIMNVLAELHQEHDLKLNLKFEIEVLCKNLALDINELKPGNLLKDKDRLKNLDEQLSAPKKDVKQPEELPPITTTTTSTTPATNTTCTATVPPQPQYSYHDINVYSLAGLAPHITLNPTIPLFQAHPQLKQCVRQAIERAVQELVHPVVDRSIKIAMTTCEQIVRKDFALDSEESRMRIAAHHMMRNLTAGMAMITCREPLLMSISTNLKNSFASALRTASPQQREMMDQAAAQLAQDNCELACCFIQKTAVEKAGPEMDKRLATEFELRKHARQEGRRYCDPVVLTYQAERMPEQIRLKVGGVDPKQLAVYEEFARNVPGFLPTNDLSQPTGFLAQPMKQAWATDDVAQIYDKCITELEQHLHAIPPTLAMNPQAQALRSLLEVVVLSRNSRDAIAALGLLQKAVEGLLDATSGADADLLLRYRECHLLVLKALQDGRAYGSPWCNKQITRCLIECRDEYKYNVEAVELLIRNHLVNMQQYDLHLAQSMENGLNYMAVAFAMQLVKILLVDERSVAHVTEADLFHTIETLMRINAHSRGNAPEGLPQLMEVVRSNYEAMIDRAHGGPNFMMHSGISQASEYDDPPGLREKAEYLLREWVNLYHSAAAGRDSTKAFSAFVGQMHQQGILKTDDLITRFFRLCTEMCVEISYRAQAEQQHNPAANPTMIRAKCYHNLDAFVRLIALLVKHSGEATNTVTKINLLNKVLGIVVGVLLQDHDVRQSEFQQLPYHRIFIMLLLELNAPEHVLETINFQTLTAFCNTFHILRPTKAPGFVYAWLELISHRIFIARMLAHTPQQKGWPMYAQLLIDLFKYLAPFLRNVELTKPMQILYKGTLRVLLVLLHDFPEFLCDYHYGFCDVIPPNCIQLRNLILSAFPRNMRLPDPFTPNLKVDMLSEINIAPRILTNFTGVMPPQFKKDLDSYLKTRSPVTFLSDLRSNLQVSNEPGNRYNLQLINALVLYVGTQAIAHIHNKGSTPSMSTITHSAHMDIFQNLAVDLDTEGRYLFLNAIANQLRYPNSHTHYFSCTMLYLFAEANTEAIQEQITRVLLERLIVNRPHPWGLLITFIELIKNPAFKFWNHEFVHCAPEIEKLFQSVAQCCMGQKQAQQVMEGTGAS
Sequence of UniProt P50416 (P50416 whole entry, looked up): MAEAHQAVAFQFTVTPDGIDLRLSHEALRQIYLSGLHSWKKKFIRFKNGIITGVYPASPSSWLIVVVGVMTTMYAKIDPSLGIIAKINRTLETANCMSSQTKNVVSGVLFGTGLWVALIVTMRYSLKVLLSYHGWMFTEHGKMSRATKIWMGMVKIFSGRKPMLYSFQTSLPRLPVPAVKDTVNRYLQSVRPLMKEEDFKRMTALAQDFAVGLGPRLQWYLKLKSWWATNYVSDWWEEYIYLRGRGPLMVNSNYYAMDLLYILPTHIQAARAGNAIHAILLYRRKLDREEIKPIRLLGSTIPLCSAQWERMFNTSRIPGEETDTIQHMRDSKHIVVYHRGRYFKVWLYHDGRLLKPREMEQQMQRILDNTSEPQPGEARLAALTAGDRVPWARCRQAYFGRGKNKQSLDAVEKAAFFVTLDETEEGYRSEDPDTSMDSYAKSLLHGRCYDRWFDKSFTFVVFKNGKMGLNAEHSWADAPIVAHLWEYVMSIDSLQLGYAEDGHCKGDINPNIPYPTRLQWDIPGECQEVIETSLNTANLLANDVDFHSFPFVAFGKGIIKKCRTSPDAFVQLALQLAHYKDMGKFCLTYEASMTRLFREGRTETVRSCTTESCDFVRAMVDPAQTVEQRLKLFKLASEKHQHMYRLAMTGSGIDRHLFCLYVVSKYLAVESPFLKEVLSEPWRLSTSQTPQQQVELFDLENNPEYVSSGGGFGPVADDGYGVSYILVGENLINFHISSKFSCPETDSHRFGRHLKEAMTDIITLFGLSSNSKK
Sequence of UniProt Q8N1A6 (Q8N1A6 whole entry, looked up): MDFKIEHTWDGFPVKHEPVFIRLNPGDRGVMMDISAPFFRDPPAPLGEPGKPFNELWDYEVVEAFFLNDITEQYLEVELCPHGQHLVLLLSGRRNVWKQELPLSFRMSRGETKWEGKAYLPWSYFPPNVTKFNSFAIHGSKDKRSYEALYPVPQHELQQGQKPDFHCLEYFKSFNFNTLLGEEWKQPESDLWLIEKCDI
Sequence of UniProt Q9H444 (Q9H444 whole entry, looked up): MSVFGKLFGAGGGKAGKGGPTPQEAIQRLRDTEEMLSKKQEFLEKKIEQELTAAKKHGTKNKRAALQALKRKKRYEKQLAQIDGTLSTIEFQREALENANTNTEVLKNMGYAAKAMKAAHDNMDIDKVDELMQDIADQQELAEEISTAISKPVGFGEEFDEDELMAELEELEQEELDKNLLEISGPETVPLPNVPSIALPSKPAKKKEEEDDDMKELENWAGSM

Compound in the first test: C1=CC=C(C=C1)[C@H](COC2=CC3=C(C=C2)NC(=O)N3)NC(=O)C4=CC=CN(C4=O)CC5=CC(=C(C=C5)F)F
The test can be described thus: log2 fold change, soluble protein after heating vs DMSO (PISA); higher = thermal stabilisation; K562 cells, 10 uM, 30 min; active = over 0.2 and 3.5 SD of the protein, either way, in both replicates (recomputed). The essentials: (§1)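 K562 cells at 2×10^6 cells/mL were treated for 30 min with 10 μM compound, and aliquots were heated for 3 min over 48°C-58°C before pooling. Extraction used PBS with 0.5% NP-40 at 4°C, and soluble protein was the supernatant after 21,000xg for 90 min, measured by TMTpro 16plex LC-MS/MS with channel sums equalised. Thermal stability values, relative to control samples and from duplicates, are log2 fold changes.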
Consider CDC42BPB (UniProt Q9Y5S2), for which the log2 fold change is -0.114 (inactive).
For CASC3 (UniProt O15234), the log2 fold change is 0.02 (inactive).
On the same count and under the same terms, for CCNB1 (UniProt P14635) the value was -0.004 (inactive).
Consider CCAR2 isoform 2 (UniProt Q8N163), for which the log2 fold change is -0.057 (inactive).
Consider COX20 isoform 2 (UniProt Q5RI15), for which the log2 fold change is 0.071 (inactive).
On the same count and under the same terms, as for CLCN7 (UniProt P51798), the figure is -0.018 (inactive); as for CDK5RAP1 (UniProt Q96SZ6), 0.056 (inactive).
On the same count and under the same terms, for COPS3 (UniProt Q9UNS2) the value was 0.011 (inactive).
The same measure, in the same setting: for CASP7 isoform 3 (UniProt P55210) the value was 0.12 (inactive).
Regarding CPT1A (UniProt P50416), the log2 fold change was 0.095 (inactive).
CCNK isoform 4 (UniProt O75909): the log2 fold change is 0.045 (inactive).
Still for that read-out and setting: for CORO2A (UniProt Q92828) the value was -0.057 (inactive); for CSNK2B (UniProt P67870), -0.047 (inactive); for CNOT1 (UniProt A5YKK6), -0.02 (inactive).
Same read-out and setting: for CRLF3 (UniProt Q8IUI8) the value was -0.03 (inactive).
Turning to CS (UniProt F8VU34), the log2 fold change is -0.03 (inactive).
On the same count and under the same terms, for CD68 (UniProt P34810) the value was 0.021 (inactive); for CTBS (UniProt Q01459), 0.082 (inactive); for CSNK1A1 isoform 3 (UniProt P48729), -0.061 (inactive).
Same read-out and setting: as for CDK5RAP3 isoform 4 (UniProt Q96JB5), the figure is -0.042 (inactive).
Regarding CSNK2A2 (UniProt P19784), the log2 fold change was -0.025 (inactive).
Still for that read-out and setting: for CHERP (UniProt Q8IWX8) the value was -0.023 (inactive).
Still for that read-out and setting: for CRK (UniProt P46108) the value was 0 (inactive); for CNOT4 isoform 6 (UniProt O95628), -0.019 (inactive); for CHEK1 (UniProt O14757), 0.006 (inactive).
Regarding C4orf33 (UniProt Q8N1A6), the log2 fold change is -0.041 (inactive).
Still for that read-out and setting: for CPQ (UniProt Q9Y646) the value was 0.045 (inactive); for COX15 (UniProt Q7KZN9), -0.027 (inactive).
Still for that read-out and setting: for CHMP4B (UniProt Q9H444) the value was -0.015 (inactive); for CSNK1A1 (UniProt P48729), 0.048 (inactive).
As for CIZ1 (UniProt Q9ULV3), the log2 fold change is 0.021 (inactive).
Still for that read-out and setting: for CHD4 isoform 2 (UniProt Q14839) the value was -0.065 (inactive).
Same read-out and setting: for CNOT4 isoform 9 (UniProt O95628) the value was 0.009 (inactive); for COX7B (UniProt P24311), -0.003 (inactive).

Compound in another test: CC1=C(SC2=C1C(=N[C@H](C3=NN=C(N32)C)CC(=O)N)C4=CC=C(C=C4)Cl)C
The description is as above. The essentials:
as §1
On to CDC42BPB (UniProt Q9Y5S2), for which the log2 fold change was -0.031 (inactive).
Same read-out and setting: as for CASC3 (UniProt O15234), the figure is 0.044 (inactive); as for CCNB1 (UniProt P14635), 0.036 (inactive).
The same measure, in the same setting: for CCAR2 isoform 2 (UniProt Q8N163) the value was -0.014 (inactive).
Regarding COX20 isoform 2 (UniProt Q5RI15), the log2 fold change was 0.05 (inactive).
The same measure, in the same setting: as for CLCN7 (UniProt P51798), the figure is 0.024 (inactive); as for CDK5RAP1 (UniProt Q96SZ6), 0.029 (inactive).
Same read-out and setting: as for COPS3 (UniProt Q9UNS2), the figure is 0.001 (inactive); as for CPT1A (UniProt P50416), 0.011 (inactive); as for CCNK isoform 4 (UniProt O75909), -0.115 (inactive).
For CORO2A (UniProt Q92828), the log2 fold change is -0.041 (inactive).
In the case of CSNK2B (UniProt P67870), the log2 fold change is 0.043 (inactive).
Same read-out and setting: as for CNOT1 (UniProt A5YKK6), the figure is 0.021 (inactive); as for CRLF3 (UniProt Q8IUI8), 0.045 (inactive).
Same read-out and setting: for CTBS (UniProt Q01459) the value was -0.002 (inactive).
On the same count and under the same terms, for CDK5RAP3 isoform 4 (UniProt Q96JB5) the value was 0.054 (inactive).
As to CSNK2A2 (UniProt P19784), the log2 fold change was 0.08 (inactive).
Still for that read-out and setting: for CHERP (UniProt Q8IWX8) the value was -0.07 (inactive).
Same read-out and setting: as for CRK (UniProt P46108), the figure is 0.013 (inactive).
The same measure, in the same setting: for CNOT4 isoform 6 (UniProt O95628) the value was 0.012 (inactive); for CHEK1 (UniProt O14757), 0.065 (inactive); for C4orf33 (UniProt Q8N1A6), 0.176 (inactive).
For CPQ (UniProt Q9Y646), the log2 fold change was -0.077 (inactive).
Consider COX15 (UniProt Q7KZN9), for which the log2 fold change is 0.071 (inactive).
Same read-out and setting: as for CHMP4B (UniProt Q9H444), the figure is -0.004 (inactive); as for CSNK1A1 (UniProt P48729), 0 (inactive).
On the same count and under the same terms, for CIZ1 (UniProt Q9ULV3) the value was 0.047 (inactive).
Still for that read-out and setting: as for CHD4 isoform 2 (UniProt Q14839), the figure is 0 (inactive); as for CNOT4 isoform 9 (UniProt O95628), -0.09 (inactive).
For COX7B (UniProt P24311), the log2 fold change is 0.001 (inactive).

Compound in a further test: CC1=C2C(=CC=C1)N=C(N(C2=O)C3=CC=CC=C3C)CN4C=NC5=C(N=CN=C54)N
The test is described as above. The essentials:
as §1
Regarding CDC42BPB (UniProt Q9Y5S2), the log2 fold change was 0.009 (inactive).
The same measure, in the same setting: as for CASC3 (UniProt O15234), the figure is 0.015 (inactive); as for CCNB1 (UniProt P14635), 0.015 (inactive); as for CCAR2 isoform 2 (UniProt Q8N163), 0.079 (inactive).
COX20 isoform 2 (UniProt Q5RI15): the log2 fold change was 0 (inactive).
Same read-out and setting: as for CLCN7 (UniProt P51798), the figure is -0.054 (inactive); as for CDK5RAP1 (UniProt Q96SZ6), 0.149 (inactive).
Same read-out and setting: as for COPS3 (UniProt Q9UNS2), the figure is 0 (inactive); as for CPT1A (UniProt P50416), 0.125 (inactive); as for CCNK isoform 4 (UniProt O75909), 0.015 (inactive).
Still for that read-out and setting: for CORO2A (UniProt Q92828) the value was 0.061 (inactive); for CSNK2B (UniProt P67870), 0 (inactive); for CNOT1 (UniProt A5YKK6), 0.031 (inactive).
Regarding CRLF3 (UniProt Q8IUI8), the log2 fold change is 0.087 (inactive).
Turning to CTBS (UniProt Q01459), the log2 fold change is 0.014 (inactive).
The same measure, in the same setting: as for CDK5RAP3 isoform 4 (UniProt Q96JB5), the figure is 0.099 (inactive); as for CSNK2A2 (UniProt P19784), 0.052 (inactive); as for CHERP (UniProt Q8IWX8), 0.008 (inactive).
Consider CRK (UniProt P46108), for which the log2 fold change was 0.005 (inactive).
On the same count and under the same terms, for CNOT4 isoform 6 (UniProt O95628) the value was 0.068 (inactive).
On the same count and under the same terms, for CHEK1 (UniProt O14757) the value was 0.087 (inactive); for C4orf33 (UniProt Q8N1A6), 0.066 (inactive).
On the same count and under the same terms, for CPQ (UniProt Q9Y646) the value was -0.078 (inactive); for COX15 (UniProt Q7KZN9), 0.036 (inactive).
With CHMP4B (UniProt Q9H444), the log2 fold change is 0.031 (inactive).
Turning to CSNK1A1 (UniProt P48729), the log2 fold change was 0.008 (inactive).
Same read-out and setting: for CIZ1 (UniProt Q9ULV3) the value was 0.025 (inactive); for CHD4 isoform 2 (UniProt Q14839), 0.021 (inactive); for CNOT4 isoform 9 (UniProt O95628), 0.147 (inactive).
Still for that read-out and setting: as for COX7B (UniProt P24311), the figure is 0.063 (inactive).

For the origin of these results see the supplement of paper PMC10849652.
